From PubChem BioAssay (Tox21)
Results filed as inconclusive are left out. Entries that show only a call come without a potency. Activity calls are given as the source filed them. Calls follow the shape of the dose curve; as a rule, active = well fitted cell-killing curve with a large enough effect in the repeat runs; inconclusive = weak or mixed curves, or effect the other way; inactive = no such curve, though single readings can be large or run the other way.

Assay: qHTS assay to identify small molecule antagonists of the progesterone receptor (PR) signaling pathway - cell viability counter screen (AID 1346798); also: nearly all actives have a fitted effect of over 50% in size
Conditions: PR-UAS-bla HEK293T viability, CellTiter-Glo luminescence, 16 h; series mostly up to 92.4 µM
Excerpt: National Center for Advancing Translational Sciences [NCATS]
NIH Chemical Genomics Center [NCGC]
U.S. Environmental Protection Agency [EPA]
National Institutes of Environmental Health Sciences [NIEHS]
National Toxicology Program [NTP]
U.S. Food and Drug Administration [FDA]
Progesterone receptor (PR), a nuclear hormone receptor, plays an important role in development, metabolic homeostasis and reproduction. It is activated by the steroid hormone progesterone. Endocrine disrupting chemicals (EDCs) and their interactions with steroid hormone receptors like PR causes disruption of normal endocrine function. To identify the compounds that inhibit PR signaling, a PR-UAS-bla GripTite cell line i.e. PR-UAS-bla HEK293T (Invitrogen, Carlsbad, CA, USA) containing a beta-lactamase reporter gene under the control of an UAS response element was used to screen Tox21 10K compound library. The cytotoxicity of the Tox21 compound library against the PR-bla cell line was tested in parallel by measuring the cell viability using CellTiter-Glo assay in the same wells.
Tox21 Assay Protocol Summary:
PR-UAS-bla HEK293T cells were dispensed at 3,000 cells/4 uL of assay medium containing 2% charcoal stripped FBS per well into black wall/clear-bottom 1536-well plates using a Multidrop Combi (ThermoFisher Scientific, Waltham, MA) dispenser. After the assay plates were incubated at a 37C and 5% CO2 for 4 hr, 23 nL of compounds dissolved in DMSO, positive controls or DMSO only was transferred to the assay plate by a Pintool station (Kalypsys, San Diego, CA), followed by addition of 1 uL of R5020 in assay medium using a Flying Reagent Dispenser (FRD, Aurora Discovery, San Diego, CA). The plates were incubated at 37C and 5% CO2 for 16 hr. Then 1 uL of LiveBLAzer B/G FRET substrate was added using a Flying Reagent Dispenser, the plates were incubated at room temperature for 2 hours, and fluorescence intensity was measured by an Envision plate reader (PerkinElmer, Shelton, CT). For cell viability readout that measures cytotoxicity, 4 uL/well of CellTiter-Glo reagent was added into the assay plates using a FRD. After 30 min incubation at room temperature, the luminescence intensity in the plates was measured using a ViewLux (PerkinElmer) plate reader.

Compound | Potency | activity change, negative = cytotoxicity
CC1=CCC(=C(C)C)CC1 | inactive | 
C1CCC(SSC2CCCCC2)CC1 | inactive | 
COC(C)=O | inactive | 
c1ccc(C(O[C@@H]2CCCN(CCc3ccc4c(c3)OCO4)C2)c2ccccc2)cc1 | inactive | 
Clc1nnc(Cl)c2ccccc12 | inactive | 
COc1cc(/C=C/c2ccccc2)oc(=O)c1 | inactive | 
O=c1c(O)c(-c2ccc(O)cc2O)oc2cc(O)cc(O)c12 | inactive | 
CCCCN(CCCC)CC(O)c1cc(Cl)cc2c1-c1ccc(Cl)cc1/C2=C/c1ccc(Cl)cc1 (stereo not given) | inactive | 
CCCCCC(C)OC(=O)COc1ccc(Cl)c2cccnc12 (stereo not given) | inactive | 
CC(C)=CCNc1ncnc2c1ncn2[C@@H]1O[C@H](CO)[C@@H](O)[C@H]1O | inactive | 
Cc1cc(=O)oc2cc(O)cc(O)c12 | inactive | 
O=C(O)CN(CCN(CC(=O)O)CC(=O)O)CC(=O)O |  | 3.78% [at 3.27 µM] (inactive)
CCCCC/C=C\C/C=C\CCCCCCCC(=O)O | inactive | 
CC/C=C\CCCCCO | inactive | 
CCOc1ccc2ccccc2c1C(=O)N[C@@H]1C(=O)N2[C@@H]1SC(C)(C)[C@@H]2C(=O)O | inactive | 
CCC(C)[O-].CCC(C)[O-].CCOC(=O)/C=C(/C)[O-].[Al+3] | inactive | 
CC[C@H](C)COC(=O)/C=C/c1ccc(N=Cc2ccc(OC)cc2)cc1 | inactive | 
c1ccsc1 | inactive | 
ClCCl | inactive | 
CC[N+](CC)(CC)CCOC(=O)C(C1CCCC1)C1CCCC1 | inactive | 

Compound | Potency | activity change, negative = cytotoxicity
C[C@@H](O)[C@H](N)C(=O)O |  | -0.923% [at 18.9 µM] (inactive)
CCN1C(=O)c2ccccc2C1Nc1ccc(OCCN2CCCCC2)cc1 (stereo not given) | inactive | 
C=CC(=O)Nc1cc2c(Nc3ccc(F)c(Cl)c3)ncnc2cc1OCCCN1CCOCC1 | inactive | 
C=CCn1c(=O)n(CC=C)c(=O)n(CC=C)c1=O | inactive | 
Cc1nc2n(c(=O)c1CCN1CCC(c3noc4cc(F)ccc34)CC1)CCCC2 | inactive | 
Cc1nc(-c2ccc(Cl)cc2)oc1COC(C)(C)C(=O)O | inactive | 
COc1cc(S(=O)(=O)O)c(C)cc1N=Nc1c(O)ccc2cc(S(=O)(=O)O)ccc12 | inactive | 
O=[N+]([O-])c1ccc(F)c(Cl)c1 | inactive | 
O=C(O)CCN(C1(C(=O)NO)CCCC1)S(=O)(=O)c1ccc(Oc2ccc(F)cc2)cc1 | inactive | 
CC(C)NC[C@@H](O)COc1ccc(CC(N)=O)cc1 | inactive | 
O=C(Oc1ccccc1)Oc1ccccc1 | inactive | 
c1cnccn1 | inactive | 
COc1ccc2c(c1)c(CC(=O)OC/C=C(\C)CC/C=C(\C)CCC=C(C)C)c(C)n2C(=O)c1ccc(Cl)cc1 | inactive | 
CCCC[P+](C)(CCCC)CCCC | inactive | 
COCCOc1cc2cc(C(=O)NC3CCN(C(C)C)CC3)n(CC(=O)Nc3ccc(Cl)cn3)c2cn1 | inactive | 
O=C(O)[C@H](O)[C@@H](O)[C@H](O[C@@H]1O[C@H](CO)[C@H](O)[C@H](O)[C@H]1O)[C@H](O)CO | inactive | 
Cc1c(C)c([N+](=O)[O-])c(C(C)(C)C)c([N+](=O)[O-])c1C | inactive | 
Nc1nc(-c2ccccc2)cs1 | inactive | 
CCN(CCN)c1cccc(C)c1 | inactive | 
C[C@H]1NCc2cc(-c3ccc4c(=O)c(C(=O)O)cn(C5CC5)c4c3OC(F)F)ccc21 |  | -2.19% [at 18.9 µM] (inactive)
